High-throughput results: PubChem, National Center for Advancing Translational Sciences (NCATS)
An excerpt weighted towards active compounds, which were near 7.3% of everything screened.
Luciferase inh – blocks purified firefly luciferase enzyme activity. Potency, µM (series often up to 115 µM), hits mostly inhibitors. purified P. pyralis luciferase, luminescence, biochemical. actives 2.5% (n = 76,000); also: nearly all actives have a fitted effect of over 65% in size
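Biochemical qHTS: compound (6-point titration) added to 10uM D-luciferin plus 10uM ATP in Tris acetate pH 7.5 buffer with Mg, Tween-20 and BSA, then purified enzyme at 10nM; light output imaged.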
SNCA expr inhib – inhibitors of alpha-synuclein (SNCA) gene expression; HEK-293 SNCA-luciferase knock-in, luminescence, 24 h; Potency, µM (highest dose often 57.2 µM), hits mostly inhibitors; actives 0.17% (n = 140,000); also: nearly all actives have a fitted effect of over 45% in size
IP6K1 inh – blocks human inositol hexakisphosphate kinase 1; IP6K1 kinase, ADP-Glo luminescence, 2 h; active compounds read low; activity change, % (series mostly up to about 58 µM); actives 0.81% (n = 140,000); in the data active = activity change below about -25%
Target sequence (Q92551 whole entry, looked up): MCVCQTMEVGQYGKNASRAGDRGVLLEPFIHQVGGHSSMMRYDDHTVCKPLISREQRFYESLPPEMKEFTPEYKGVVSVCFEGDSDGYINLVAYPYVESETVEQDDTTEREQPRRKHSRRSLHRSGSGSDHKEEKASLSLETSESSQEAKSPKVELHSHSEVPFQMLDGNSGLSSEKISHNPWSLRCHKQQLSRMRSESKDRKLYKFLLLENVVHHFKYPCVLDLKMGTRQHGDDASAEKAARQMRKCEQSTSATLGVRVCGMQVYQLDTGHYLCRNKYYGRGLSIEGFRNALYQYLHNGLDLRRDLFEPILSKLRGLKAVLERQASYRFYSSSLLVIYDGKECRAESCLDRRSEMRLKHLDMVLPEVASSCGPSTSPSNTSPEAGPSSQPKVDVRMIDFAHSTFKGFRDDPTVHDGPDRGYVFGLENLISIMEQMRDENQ
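ADP-Glo luminescence measures ADP made by human IP6K1 during a 2 h RT reaction with ATP/IP6 (mix at 1.3 mM/130 uM); top library doses 57.5 and 19.1 uM final.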
HEK cytotox – cytotoxic compounds in HEK 293 cells; HEK 293 viability, ATP luminescence (CellTiter-Glo), 48-72 h; Potency, µM (doses to about 115 µM), usual class: inhibitors; actives 6.6% (n = 94,000); also: nearly all actives have a fitted effect of over 60% in size
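Pintool-delivered compounds were incubated with HEK 293 cells (250 cells/well) at 37 degree Celsius for 48 or 72 hr. ATP-dependent luminescence (CellTiter-Glo) then reported remaining viable cells.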
HEK293 viab – cell viability loss counter-screen; HEK-293-SNCA-luc viability, GF-AFC fluorescence, 24 h; Potency, µM (highest dose often 57.1 µM), usual class: cytotoxic; actives 0.12% (n = 150,000); also: nearly all actives have a fitted effect of over 30% in size
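Cytotoxicity counterscreen: after 24 h compound treatment of genome-edited SNCA-luciferase HEK-293 cells, live-cell protease substrate GF-AFC read by fluorescence after 30 min; activity scaled between DMSO (0%) and medium-only (-100%), curves Hill-fitted.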
NIH3T3 tox – cytotoxic compounds in NIH 3T3 cells. actives 4.3% (n = 94,000). NIH 3T3 viability, CellTiter-Glo ATP luminescence, 48-72 h. Potency, µM (doses to about 96.7 µM), actives largely listed as inhibitors. AID 1345082; also: nearly all actives have a fitted effect of over 55% in size
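ATP-dependent luminescence (CellTiter-Glo) served as the viability signal for NIH 3T3 cells treated with compound for 48 or 72 hr at 37 °C.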
IP6K1 conf – confirmation of human IP6K1 inhibitors. shares compounds with IP6K1 inh. recombinant IP6K1 kinase, ADP-Glo luminescence, 2 h. Potency, µM (series often up to 49 µM), hits mostly inhibitors. actives 13% (n = 1,200). AID 1645852; also: nearly all actives have a fitted effect of over 65% in size
Each line names hits and unclear results; the compound was inactive in the other large screens (follow-up assays come after a bar, where shown). Unless noted, calls follow the shape of the dose curve; as a rule, active = well fitted curve in the direction sought with a large enough effect; inconclusive = small, poorly fitted or top-dose-only effect, or another doubt; inactive = no such curve, though single readings can be large; an effect the other way counts as inactive or inconclusive.

CCCCn1c(=O)c(C(=O)N2CCCCC2)nc2cccnc21	none (no result: Luciferase inh)
Cc1ccc(OCC(=O)Nc2ccc3nc(SCCOc4ccccc4)sc3c2)cc1	IP6K1 inh -27 (no result: Luciferase inh, HEK cytotox, NIH3T3 tox) | IP6K1 conf inactive
COc1cccc(N2C(=O)NC(=NC3CCCCC3)C23CCCN(CC2CCCCC2)C3)c1 (centres undefined)	SNCA expr inhib inconclusive, IP6K1 inh -26, HEK cytotox 32µM, HEK293 viab inconclusive, NIH3T3 tox 28µM (no result: Luciferase inh) | IP6K1 conf inconclusive
COc1ccc(-c2ccc(C(=O)N3CCCCC3)cc2)nn1	IP6K1 inh -51, HEK cytotox inconclusive, NIH3T3 tox 28µM (no result: Luciferase inh, SNCA expr inhib, HEK293 viab) | IP6K1 conf inconclusive
FC(F)(F)c1ccccc1-c1nc(NCc2cccnc2)c2ccccc2n1	none (no result: Luciferase inh, IP6K1 inh, HEK cytotox, NIH3T3 tox)
O=C1CC(c2ccccc2)Cc2[nH]c(=O)c(C(=O)Nc3cccc(F)c3)cc21 (centres undefined)	IP6K1 inh -93 (no result: Luciferase inh, HEK cytotox, NIH3T3 tox) | IP6K1 conf inactive
CCN(CC)C(=O)c1cc2c(s1)CCC(C(=O)NC)C2 (centres undefined)	none
O=Cc1ccc(O)c(O)c1O	IP6K1 inh -33 (no result: Luciferase inh, HEK cytotox, NIH3T3 tox) | IP6K1 conf inconclusive
CNC(=O)c1cccc(-c2cnc3[nH]cc(CC(=O)N(C)c4ccccc4)c3c2)c1	IP6K1 inh -29, HEK cytotox 45µM, HEK293 viab inconclusive, NIH3T3 tox 20µM | IP6K1 conf inconclusive
CCn1cc(-c2ccc(C)cc2)cc1C(=O)N1CCC(C)CC1	IP6K1 inh -30, HEK cytotox inconclusive, NIH3T3 tox inconclusive | IP6K1 conf inconclusive
Cc1cc(NC(=O)c2cccc(NC(=O)/C=C/CN(C)C)c2)ccc1Nc1nccc(-c2cccnc2)n1	IP6K1 inh -34 (no result: Luciferase inh, SNCA expr inhib, HEK cytotox, NIH3T3 tox) | IP6K1 conf inconclusive
Cn1c(CCC(=O)N2CCCOCC2)nc2cc(S(=O)(=O)N3CCCC3)ccc21	IP6K1 inh -31 | IP6K1 conf inactive
O=C(NCc1cccs1)c1cc(-c2ccc(Cl)cc2Cl)c2nncn2n1	HEK cytotox inconclusive, NIH3T3 tox inconclusive (no result: Luciferase inh)
COCCNC(=O)c1ccc2nc(-c3cccc(C)n3)oc2c1	HEK cytotox inconclusive, NIH3T3 tox inconclusive (no result: Luciferase inh)
COc1ccc(NC(=O)[C@@H]2C[C@H](c3ccc(F)cc3)N(Cc3csc(C)n3)C2)cn1	HEK cytotox inconclusive, HEK293 viab inconclusive, NIH3T3 tox inconclusive
CCN1C(C(=O)c2ccccc2)=C(OC(=O)COc2ccc(OC)cc2)c2ccccc2S1(=O)=O	SNCA expr inhib inconclusive, IP6K1 inh -34 (no result: Luciferase inh, HEK cytotox, NIH3T3 tox) | IP6K1 conf inactive
COCc1ncc(C)n1CC1CCN(C(=O)CCc2ccc(OC)cc2)CC1	SNCA expr inhib inconclusive
FC(F)(F)c1ccccc1-c1nc(NCc2cccs2)c2ccccc2n1	none (no result: Luciferase inh, IP6K1 inh, HEK cytotox, NIH3T3 tox) | IP6K1 conf inactive
CCOC(=O)N1CCN(Cc2nc3cc(NC(=O)C(C)C)ccc3n2C(C)C)CC1	IP6K1 inh -36 (no result: Luciferase inh, HEK cytotox, NIH3T3 tox) | IP6K1 conf inactive
CCOC(=O)c1cc2c(=O)n3ccccc3nc2n(Cc2ccco2)c1=NC(=O)c1cccc(C)c1	IP6K1 inh -36, HEK293 viab inconclusive (no result: Luciferase inh, HEK cytotox, NIH3T3 tox) | IP6K1 conf inconclusive
O=C1C(N2CCN(S(=O)(=O)c3cccs3)CC2)CCN1Cc1cccnc1 (centres undefined)	none
O=C(C1CCCN1C(=O)c1ccc(F)cc1)N1CCCC(c2nc3ncccc3[nH]2)C1 (centres undefined)	none (no result: Luciferase inh)
O=C(Cc1ccc(NC(=O)N2CCSc3ncccc32)cc1)NCCc1ccccc1	IP6K1 inh -33 (no result: Luciferase inh, HEK cytotox, NIH3T3 tox) | IP6K1 conf inactive
CC(C)CCN1CCn2c(nn(-c3ccc(C(F)(F)F)cc3)c2=O)C1	HEK cytotox inconclusive, NIH3T3 tox inconclusive (no result: Luciferase inh)
COc1ccnc(-c2nnc3ccc(N4CCN(C(=O)c5ccco5)CC4)nn23)c1	NIH3T3 tox inconclusive
Cc1ccc(-n2ncc(C(=O)N3CCN(c4ccc(Cl)cc4)CC3)c2C2CCN(C(=O)OC(C)(C)C)CC2)c(C)c1	IP6K1 inh -35 (no result: Luciferase inh, HEK cytotox, NIH3T3 tox) | IP6K1 conf inactive
